# Test results published in PubChem BioAssay (EPA / NIEHS).
# “And” between values parts separate entries of the source, which are not always exact repeats. Equal values may be shown once. The source holds several records for some structures; these can differ, active in one and inactive in another. The source made the active and inactive calls. How the source made its calls: active means hit-call score of the fitted dose curve at least 0.9, where 1 is the maximum; inactive means score below 0.9.
# Read-out: CD69, CD69 (gene 969)
# Assay: BSK_SAg_CD69: BioMAP Diversity Plus: SAg Assay for CD69 Biomarker Activity (AID 2283089)
# Conditions: primary human HUVEC with PBMC; actives raise or lower the signal
# Experimental: BSK_SAg is a cell-based, multiplexed-readout assay that uses umbilical vein endothelium and peripheral blood mononuclear cells, a human vascular primary cell co-culture, with measurements taken at 24 hours after chemical dosing in a 96-well plate.BSK_SAg_CD69 is one of 10 assay component(s) measured or calculated from the BSK_SAg assay. It is designed to make measurements of enzyme-linked immunosorbent assay, a form of binding reporter, as detected with fluorescence intensity signals by Enzyme-linked immunosorbent assay technology.Data from the assay component BSK_SAg_CD69 was analyzed into 1 assay endpoint. This assay endpoint, BSK_SAg_CD69, was analyzed with bidirectional fitting relative to DMSO as the negative control and baseline of activity. Using a type of binding reporter, gain or loss-of-signal activity can be used to understand changes in the signaling as they relate to the gene CD69. Furthermore, this assay endpoint can be referred to as a primary readout, because this assay has produced multiple assay endpoints where this one serves a signaling function. To generalize the intended target to other relatable targets, this assay endpoint is annotated to the cytokine intended target family, where the subfamily is inflammatory factor.
# The levels of cell surface (or secreted, indicated by the prefix "s") biomarker endpoints were measured by ELISA. Overt cytotoxicity to cells in confluent adherent cultures (all systems other than the BT system) was assessed by measuring total protein levels using sulforhodamine B (SRB) staining in parallel cultures at the time of biomarker measurements, indicated as SRB endpoints. For proliferation assays for adherent cell types, individual cell types are cultured at sub-confluence and relative cell numbers quantified by SRB staining at time points optimized for each system (48 h: 3C and CASM3C systems; 72 h: BT and HDF3CGF systems; 96 h: SAg system). SRB was performed by staining cells with 0.1% SRB after fixation with 10% TCA and reading wells at 560 nm.Viability and proliferation of PBMC (T cells) was quantified by Alamar Blue reduction for the SAg and BT systems. For PBMC viability (referred to as PBMC Cytotoxicity within the assay endpoint names), cells were plated (75,000/well in a 96-well plate) and then chemical samples added for 1 h before addition of activators, SEB and TSST-1 (20 ng/mL final concentration each). Cells were incubated for 90 h. Then, Alamar Blue (20 uL/well) (Invitrogen, Cat DAL1100) was added for 6 h, and the plates were read with a fluorescence microplate reader at 546/580 nm (excitation/emission). For PBMC proliferation, cells were plated and activated as above but incubated for only 16 h prior to addition of Alamar Blue. Plates were read after 6 h.
SMILES,outcome,AC50
Oc1cccc(O)c1,inactive,
CC(C)(C)c1cccc(C(C)(C)C)c1O,inactive,
COCC(C)OCC(C)O (stereo not given),inactive,
NCC(F)(F)C(F)(F)C(F)(F)C(F)(F)C(F)(F)C(F)(F)C(F)(F)F,inactive,
O=C(O)c1ccccc1C(c1ccc(O)cc1)c1ccc(O)cc1,inactive,
CN1CCN(c2ccccc2/C=C2\SCCN(c3ccc(Cl)c(Cl)c3)C2=O)CC1,,20 µM (active)
CC[C@H](C)[C@@H](C(=O)O)n1sc2ccccc2c1=O,inactive,
c1ccc2c(c1)Cc1ccccc1-2,inactive,
CCOC(=O)CC(O)(CC(=O)OCC)C(=O)OCC,inactive,
CC#C[C@]1(O)CC[C@H]2[C@@H]3CCC4=CC(=O)CCC4=C3[C@@H](c3ccc(N(C)C)cc3)C[C@@]21C,,31.9 µM (active)
C=C(C)C(=O)OCCC(F)(F)C(F)(F)C(F)(F)C(F)(F)C(F)(F)C(F)(F)F,inactive,
ClC1=C(Cl)C(Cl)(Cl)C(Cl)=C1Cl,,8.69 µM (active)
CC1=C(/C=C/C(C)=C/C=C/C(C)=C/C(=O)O)C(C)(C)CCC1,,8.54 µM (active)
Cc1oc(-c2ccccc2)nc1CCOc1ccc(C[C@H](Nc2ccccc2C(=O)c2ccccc2)C(=O)O)cc1,,14.4 µM (active)
c1ccc2cc3c(ccc4ccccc43)cc2c1,inactive,
CCc1nn(C2CCCCC2)c2cc(C3(C#N)CCC(C(=O)O)CC3)ccc12 (stereo not given),,5.47 µM (active)
CCCCOCCO,inactive,
COC(=O)CCCCC(=O)OC,inactive,
CCCCCCCCCCCCN1CCCC1=O,,29.9 µM (active)

SMILES,outcome,AC50
CCCCCCCCCCCCc1ccccc1S(=O)(=O)O,inactive,
OCCC(F)(F)C(F)(F)C(F)(F)C(F)(F)C(F)(F)C(F)(F)C(F)(F)C(F)(F)F,inactive,26 µM (active) and 38.3 µM (active)
CC(=O)NC1(c2cccc(F)c2)CCN(CC[C@@]2(c3ccc(Cl)c(Cl)c3)CN(c3ccccc3)C(=O)CO2)CC1,,25.2 µM (active)
CC(=O)CC(C)(C)O,inactive,
OC1CCCCC1,inactive,
CCCCCCCCOC(=O)CCCCCCCCC(=O)OCCCCCCCC,inactive,
CCCCCCCC(=O)O,inactive,
O=C(O)Cc1cc(I)c(Oc2cc(I)c(O)c(I)c2)c(I)c1,,15.3 µM (active)
C[C@@H]1C[C@H]2[C@@H]3CCC4=CC(=O)C=C[C@]4(C)[C@@]3(F)[C@@H](O)C[C@]2(C)[C@@]1(O)C(=O)COP(=O)(O)O,inactive,
OCCC(F)(F)C(F)(F)C(F)(F)C(F)(F)C(F)(F)C(F)(F)F,inactive,51.3 µM (active)
CCC(C)(C)C1CCC(O)CC1 (stereo not given),inactive,
CCCCCCCCCCCCCC[N+](C)(C)C,,2.53 µM (active)
CCCOc1sc(C(=O)N2CCC(c3cc(CN)ccc3F)CC2)c(C)c1Br,,8.27 µM (active)
CC(C)(C)CC(C)(C)c1ccc(O)c(-n2nc3ccccc3n2)c1,inactive,
O=C(OCCOCCOC(=O)c1ccccc1)c1ccccc1,inactive,
CC(O)CO (stereo not given),inactive,
CCCCC(CC)COC(=O)CCCCC(=O)OCC(CC)CCCC (stereo not given),inactive,
CCCCC(CC)COC(=O)CCCCC(=O)OCc1ccccc1 (stereo not given),inactive,
C#C[C@]1(O)CC[C@H]2[C@@H]3CCC4=CC(=O)CC[C@@H]4[C@H]3CC[C@@]21C,inactive,
